Laboratory results reported in PubChem BioAssay AID1159580 (chemical genetic matrix, 2015).
Among all 5,500 compounds or so, about 2,000 (36%) were called active. Roughly 18% stayed inconclusive and do not appear here. Rule as the data show it: active = normalized growth mostly below about 0.91 (no sharp cut-off); inconclusive = no clear call, values can overlap the other calls; inactive = mostly above about 0.92. The list shows a part of the results.

Assay: chemical genetic growth profiling, strain panel (AID 1159580);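 also: tested at 20 µM; growth read once vehicle control cultures reached saturation at 30 °C; 1 = growth at the plate median or of vehicle wells; lower values mean less growth of the strain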
Settings: S. cerevisiae deletion strains, growth OD

Measured: normalized growth

NC(COCc1ccccc1)C(=O)O (stereo not drawn)
inactive: locus YHR030C, strain SLT2, hits give low values 1.01 | locus YHR079C, strain IRE1, hits give low values 1 | locus YJL095W, strain BCK1, hits give low values 0.995 | locus YJR066W, strain TOR1, hits give low values 0.891 | locus YLR113W, strain HOG1, hits give low values 1.01 | locus YNL183C, strain NPR1, hits give low values 0.904 | locus YOR231W, strain MKK1, hits give low values 1.01 | locus YPL256C, strain CLN2, hits give low values 0.999
